# Source: PubChem BioAssay (National Center for Advancing Translational Sciences (NCATS))
# D1 ag – human D1 receptor agonism. 1% of 360,000 active. AID 504660. P21728. activation, % at 2 µM. HEK293 T-REx D1 cells, calcium flux, agonist mode; note: 0% is about no effect
#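 Inducible HEK293 T-REx D1 cells, force-coupled to calcium signalling, were plated at 4000 cells/well with tetracycline and held overnight at 30 C. After no-wash calcium dye loading, compound-evoked calcium rise over 180 s flagged agonists.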
# TRHR enhancer – TRH receptor (human) allosteric enhancement; enhancement, % at 2 µM; TRHR cells, fluo-8 calcium fluorescence, EC20 TRH enhancement; 0.66% of 360,000 active; P34981; in the data active = enhancement above about 30%; note: 0% is about no effect
# Target sequence (P34981 whole entry, looked up): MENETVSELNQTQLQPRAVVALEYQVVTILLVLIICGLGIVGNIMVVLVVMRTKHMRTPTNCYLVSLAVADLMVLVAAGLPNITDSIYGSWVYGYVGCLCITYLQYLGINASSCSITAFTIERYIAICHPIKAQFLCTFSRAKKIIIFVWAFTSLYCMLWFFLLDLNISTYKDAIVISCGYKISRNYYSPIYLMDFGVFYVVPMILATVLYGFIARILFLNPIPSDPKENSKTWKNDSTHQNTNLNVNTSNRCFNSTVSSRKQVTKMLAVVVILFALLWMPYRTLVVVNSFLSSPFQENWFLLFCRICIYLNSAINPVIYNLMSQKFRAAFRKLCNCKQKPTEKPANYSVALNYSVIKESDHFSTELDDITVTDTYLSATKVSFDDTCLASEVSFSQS
#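 Enhancer read-out: after compound pinning and an initial kinetic agonist-mode read, an EC20 of TRH (10 nM final) was injected and fluo-8 calcium signal (Ex 480/Em 530) followed at 1 s/cycle for 100 cycles in TRHR-expressing cells.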
# GRP78 ERSR act – inducers of ER stress response in human glioma cells | U87-MG GRP78 promoter luciferase reporter, 16 h | Potency, µM, without a hit: top-dose activation, actives largely listed as activators | 0.02% of 420,000 active | AID 602332; active = well fitted activation curve with a large enough effect; inconclusive = small, poorly fitted or top-dose-only effect; inactive = no such curve, though single readings can be large or run the other way; note: potency is the fitted concentration of half-maximal effect; series mostly up to about 76 µM; % of control where 0% means no effect; nearly all actives have a fitted effect of over 35% in size
#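 Stably transfected U87-MG glioma cells carrying a GRP78-based luciferase sensor; 16 h compound incubation. Luminescence end-point read 10 min after Bright-Glo addition at room temperature.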
# TRHR agonist – TRH receptor (human) agonism | TRHR cells, calcium flux fluo-8, FDSS agonist mode | activation, % at 2 µM | 0.18% of 360,000 active | AID 493084; note: 0% is about no effect
#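 TRHR-expressing cells, plated overnight in medium with 10% serum, were loaded with fluo-8 calcium dye at room temperature. After a 10 s baseline, library compound was pin-added and calcium release was recorded kinetically (ex 480/em 530) as agonist response.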
# D1 antag – antagonists of human D1 dopamine receptor. 3.2% of 360,000 active. activity change, negative = inhibition, % at 10 µM. HEK293 TREx D1 cells, calcium flux, dopamine EC80; hits give low values. AID 504652. P21728; in the data active = activity change below about -30%; note: % is set by controls: 0 for no effect and ±100 for the full control effect
#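 Antagonism measured as reduced calcium response to an EC80 dopamine addition following 180 s compound pre-read; cells were inducible HEK293 Trex D1 plated overnight at 30 C, read kinetically at 1 cycle/sec.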
# D1 potentiator – potentiators of human D1 dopamine receptor | HEK293 TREx D1 cells, calcium flux, dopamine EC20 potentiation | potentiation, % at 10 µM | 0.036% of 360,000 active; in the data active = potentiation above about 30%; note: 0% is about no effect
# The depositor's hits bear a star; ? = inconclusive; · = no result given; ! = a repeat was not active. Most compounds without a hit are left out; they make up all but 4% or so of the library. Cut-off read from the data, not from the text of the source, unless noted: active = activation above about 30%; inactive = the rest.
SMILES,D1 ag,TRHR enhancer,GRP78 ERSR act,TRHR agonist,D1 antag,D1 potentiator
COc1ccccc1/C=C/C(=O)c1ccc(Cl)cc1,12,-7,8%,0,-36*,-6
CSc1ccc(/C=N/Nc2nc(C)cc(=O)[nH]2)cc1,4,-5,-2%,0,-30*,-11
CC(=O)Nc1ccccc1-c1nc(CNC(=O)c2cc(C)ccc2C)c(C)o1,·,·,2%,·,·,·
Oc1ccccc1C1C=C(c2ccc3c(c2)OCO3)NC(c2cccc(F)c2)N1 (stereo unspecified),9,11,?,0,1,2
Cc1ccc(NC(=O)CCN2C(=O)NC3(CCCC3)C2=O)c(C)c1,2,-6,-3%,-1,-34*,-14
CCN(CC(=O)Nc1ccccc1C(F)(F)F)C(=O)C1=COCCO1,2,0,-3%,0,-3,-3
Cc1cc(NC(=O)CSc2nc(-c3ccc(Cl)cc3)cs2)no1,2,-1,-3%,0,-46*,-3
Cc1cccc(N=Nc2c(O)[nH]c3ccc(Br)cc23)c1,7,2,5%,2,-3,-4
O=C(O)CCCC(=O)Nc1cccc2cccnc12,0,7,-4%,1,-95*,-8
COc1ccc(C2Nc3ccccc3C(=O)N2Cc2ccccc2)cc1COc1ccc([N+](=O)[O-])cc1 (stereo unspecified),·,·,-3%,·,·,·
CCS(=O)(=O)c1nc(S(=O)(=O)c2ccc(Cl)cc2)c(N2CCC(O)CC2)s1,3,-2,6%,0,13,3
COc1ccc(/C=C(\C#N)C(=O)NCc2cccs2)cc1OC,0,26,-2%,-1,-34*,0
CCCCN(C(=O)CC1CCCCC1)c1c(N)n(CCCC)c(=O)[nH]c1=O,·,·,-7%,·,·,·
CCCc1cc(=O)n2[nH]c(NCc3c(F)cccc3Cl)nc2n1,0,-1,-2%,0,-30*!,-1
CCOC(=O)c1c(S(=O)(=O)N2CCCC(C(=O)Nc3cc(C)ccn3)C2)c(C)n(C)c1C (stereo unspecified),1,-4,0%,0,-33*,-2
CC(C)[C@H](NC(=O)c1ccc(Cl)cc1Cl)C(=O)OCc1nc2ccsc2c(=O)[nH]1,·,·,-4%,·,·,·
Cc1cc(C)nc(NC(=NCCc2c[nH]c3ccccc23)NC(=O)C(C)(C)C)n1,3,2,-3%,0,-55*,-18
COC(=O)CN(C)C(=O)c1ccccc1OC1CCN(S(C)(=O)=O)CC1,1,35*,-5%,-1,0,4
CC(=O)Oc1ccc2c(c1)Oc1cc(OC(C)=O)ccc1C21OC(=O)c2ccccc21,834*,-20,-2%,106*,4,-1
COc1ccccc1NC(=O)c1c(NC(=O)COc2ccccc2)sc2c1CCCCC2,0,-1,-3%,0,4,-2
N#C/C(=C\c1ccc(-c2ccc(F)cc2)o1)C(=O)Nc1nc(-c2cccs2)cs1,14,15,-1%,1,13,-3
CCN(C(=O)c1cc2ccccc2oc1=O)c1ccccc1,1,-8,4%,0,-5,-5
COc1ccc(N2CCN(C(=S)Nc3cccc(C)c3)CC2)cc1,1,-1,-4%,-1,-41*,-2
CC1CCC(NC(=O)c2ccc(COc3ccccc3)o2)CC1 (stereo unspecified),25,4,-1%,0,-12,-6
CCc1nc2c(c(=O)c3ccccc3n2C)c(=O)n1C1CCCCCC1,195*,-10,-2%,39*,-28,-2
CC(=O)c1ccc([N+](C)(C)C)cc1,·,·,-1%,·,·,·
CCN(CC(=O)NC1CCS(=O)(=O)C1)S(=O)(=O)c1cc(C)ccc1C (stereo unspecified),0,-2,0%,0,-55*,-12
Cc1ccc(C)c(OCCC(=O)OCC(=O)Nc2ccc(C)c(S(=O)(=O)N3CCCCC3)c2)c1,14,-8,0%,2,-32*,-16
O=P1(O)Cc2ccccc2-c2ccccc21,·,·,-4%,·,·,·
CC1CCN(c2c(NCC3CCC(C(=O)NCc4ccccc4Cl)CC3)c(=O)c2=O)CC1 (stereo unspecified),-3,7,1%,1,-13,-6
